# Many of the other results were omitted from the sample, so hits are more common in it than they were.
# Shiga inhibitor = inhibitors of Shiga toxin in Vero cells; actives 9.2% (n = 290,000); Vero cells, Shiga toxin protein synthesis inhibition reporter; inhibition, % at 38.7 µM; in the data active = inhibition mostly above about 28%, no sharp cut-off; inactive = mostly below about 43%; note: 0% is about no effect
# Cycloheximide cs = counter-screen hit for Shiga toxin inhibitors, cycloheximide. cell reporter, cycloheximide protein synthesis inhibition counterscreen. max response, %. actives 12% (n = 300,000). AID 2314; in the data active = max response mostly above about 13%, no sharp cut-off; inactive = mostly below about 14%; note: read at 38.3 µM for the half of the compounds with a filed dose; 0% is about no effect
# RE007 growth inh = less growth of the S. pombe RE007 Vpr strain; S. pombe RE007 Vpr strain, BacTiter-Glo ATP luminescence, 24 h; Potency, µM (top dose mostly 92.2 µM), for inactives: at the highest dose activity change, negative = less growth, actives largely listed as inhibitors; actives 0.21% (n = 360,000); active = well fitted falling curve with a large enough effect; inconclusive = small, poorly fitted or top-dose-only effect; inactive = no such curve, though single readings can be large or run the other way; note: potency is the fitted concentration of half-maximal effect; % is set by controls: 0 for no effect and ±100 for the full control effect; nearly all actives have a fitted effect of over 50% in size
#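 Fission yeast RE007 carrying one integrated HIV-1 vpr copy, seeded at OD 0.01 in PMG+AL medium with 23 nL pinned compound. Grown 24 h at 30 degrees; viability read by BacTiter-Glo luminescence after 5 min.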
# Tb PYK inh = blocks Trypanosoma brucei pyruvate kinase; AID 624173; Potency, µM (titrated, usually from 76.8 µM), for inactives: top-dose activity, negative = inhibition, actives largely listed as inhibitors; TbPYK enzyme, Kinase-Glo Plus ATP luminescence, 45 min; Q57TT1; actives 0.12% (n = 410,000); note: potency is the fitted concentration of half-maximal effect; % is set by controls: 0 for no effect and ±100 for the full control effect; nearly all actives have a fitted effect of over 50% in size
#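 Assay buffer: 50 mM TEA pH 7.2, 100 mM KCl, 10 mM MgCl2, 0.05% BSA, 0.01% Tween-20. Pyruvate kinase from T. brucei plus substrate met compound, then ADP (130 uM final). Luminescence was read post 45 min RT.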
# Giardia FBPA inh = Giardia lamblia aldolase inhibition; A8B2U2; purified Giardia FBPA; Potency, µM (series often up to 59.6 µM), without a hit: at the top dose activity, negative = inhibition, usual class: inhibitors; actives 0.71% (n = 290,000); note: potency is the fitted concentration of half-maximal effect; % is set by controls: 0 for no effect and ±100 for the full control effect; nearly all actives have a fitted effect of over 55% in size
#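 40 nM FBPA preincubated 10 min at RT with compound (up to 57.5 uM final), then substrate plus GAPDH/TPI/NAD/arsenate coupling and diaphorase/resazurin added. Fluorescence read after 20 min at RT, 525/598 nm.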
# LmPK inhibitor = inhibitors of Leishmania mexicana pyruvate kinase; purified LmPK, Kinase-Glo ATP luminescence, 1 h; Potency, µM (series often up to 57.5 µM), for inactives: top-dose activity change, negative = inhibition, most hits filed as inhibitors; actives 0.37% (n = 290,000); AID 1721; note: potency is the fitted concentration of half-maximal effect; % is set by controls: 0 for no effect and ±100 for the full control effect
# Target sequence (Q27686 whole entry, looked up): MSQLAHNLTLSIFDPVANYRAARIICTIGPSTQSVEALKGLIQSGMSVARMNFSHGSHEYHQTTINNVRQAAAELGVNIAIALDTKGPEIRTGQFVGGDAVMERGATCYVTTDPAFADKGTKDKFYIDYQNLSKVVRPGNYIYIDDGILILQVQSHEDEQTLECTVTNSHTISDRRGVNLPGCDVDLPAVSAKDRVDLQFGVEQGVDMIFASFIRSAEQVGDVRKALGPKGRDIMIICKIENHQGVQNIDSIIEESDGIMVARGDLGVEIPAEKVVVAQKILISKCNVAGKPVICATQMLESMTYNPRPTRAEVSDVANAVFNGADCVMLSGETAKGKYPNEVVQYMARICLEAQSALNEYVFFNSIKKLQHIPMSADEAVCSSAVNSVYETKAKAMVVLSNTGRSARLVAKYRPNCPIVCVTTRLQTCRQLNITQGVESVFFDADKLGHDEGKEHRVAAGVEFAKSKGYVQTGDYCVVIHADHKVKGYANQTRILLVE
#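 Pyruvate kinase activity monitored as ATP production (luciferase luminescence). Conditions: 0.1 nM enzyme, 0.5 mM PEP, 0.1 mM ADP, 1 h, RT; normalized against uninhibited and no-enzyme wells.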
# * = called active by the depositor; ? = inconclusive; nt = no result shown; + = active, no number; [ ] = remark or other dose. Unless noted, calls come from the whole dose curve; as a rule, active = well fitted curve in the direction sought with a large enough effect; inconclusive = small, poorly fitted or top-dose-only effect, or another doubt; inactive = no such curve, though single readings can be large; an effect the other way counts as inactive or inconclusive.
SMILES,Shiga inhibitor,Cycloheximide cs,RE007 growth inh,Tb PYK inh,Giardia FBPA inh,LmPK inhibitor
CCc1ccc(NC(=O)CN2C(=O)C(=O)c3ccccc32)cc1,nt,nt,nt,6.4%,nt,nt
COC(=O)C1=C(C(=O)OC)[C@@H]2N(C)c3ccccc3[C@@]23C[C@@H](C(=O)OC)N(S(=O)(=O)c2ccc([N+](=O)[O-])cc2)C3=N1,nt,nt,nt,nt,0.1%[12.9 µM],3.6%[11.5 µM]
CCc1ccc2oc(-c3cc(N=Cc4cccc(OC)c4O)ccc3O)nc2c1,103.6*,28.8*,-10.8%,-8.5%,12.6%,-24.6%
O=C(NCc1ccccc1)/C(=N\O)c1ccccc1,54.0*,21.3*,-6.0%,-12.7%,6.6%,-4.9%
CN(C)c1ccc(/C=C/c2cc[n+]([O-])cc2)cc1,172.3*,42.0*,nt,nt,-9.4%,-0.7%
CCOC(=O)CCSc1nc(C)c2ccccc2n1,57.4*,18.3*,-20.5%,0.1%,-0.7%,5.9%
N/C(=N\OC(=O)c1ccco1)c1ccccc1,+,32.4*,-12.8%,-17.8%,4.1%,22.4µM*
COc1cc(OC)c(NC(=O)n2ncc3cc(Cl)ccc32)cc1Cl,nt,nt,nt,-2.4%,nt,nt
CCc1nc(Nc2cccc(O)c2)c2oc3ccccc3c2n1,38.9,15.3,-0.2%,9.3%,-25.9%,-0.1%
O=C(Nc1ccccn1)N1CCOCC1,-12.6,11.3,5.7%,2.0%,2.1%,3.2%
Clc1cccc(/C=N/N2CCN(Cc3ccccc3)CC2)c1,50.9,20.8*,-2.1%,0.4%,1.5%,1.5%
CC(C)(C)CC(=O)O/N=C(\N)c1ccccn1,30.2,40.1*,-12.3%,-18.3%,15.7%,-4.8%
Nc1c(C(=O)N2CCOCC2)sc2nc3c(cc12)CCC3,68.4*,26.2*,13.6%,2.0%,-4.1%,15.8µM*
O=C(COC(=O)Cc1ccccc1F)Nc1ccc2c(c1)OCCO2,59.0*,33.3*,-18.6%,1.4%,-3.0%,3.7%
CCOC(=O)N1CCN(C(=O)c2ccc3nc(N4CCC(C)CC4)sc3c2)CC1,41.9*,23.8*,-8.5%,-8.6%,5.3%,-2.0%
N#C/C(=C\c1ccccc1[N+](=O)[O-])c1nc(C2CC2)cs1,58.3*,56.8*,-28.4%,-12.1%,-2.7%,-0.8%
CCc1ccc(C(=O)/C=C/c2cnn(C)c2C)s1,33.7*,23.0*,-11.2%[3.69 µM],nt,-28.6%,-17.6%
CC(Cc1ccccc1)NCCn1cnc2c1c(=O)n(C)c(=O)n2C (configuration not stated),nt,nt,nt,-9.8%[157 µM],nt,nt
Nc1nn(-c2ccccc2)nc1C(=O)OCc1c(F)cccc1Cl,nt,nt,nt,-7.3%,nt,nt
Cc1ccc(CNC(=O)Cn2nc(N3CCN(c4ccccc4)CC3)ccc2=O)cc1,nt,nt,nt,2.0%,nt,nt
COc1ccc(-c2cc(C(=O)N3CCN(c4ncccn4)CC3)c3ccccc3n2)cc1OC,nt,nt,16.4%,0.1%,nt,nt
CC(=O)N1CCN(c2ccc(NC(=S)NC(=O)c3ccccc3)cc2)CC1,-2.0,-2.7,0.0%,2.7%,-20.6%,4.2%
COc1cccc(-c2cc(C(F)(F)F)n3ncc(C(=O)O)c3n2)c1,-13.6,-2.4,10.7%,-7.1%,0.1%,3.6%
COc1cccc(Nc2ncc3nc(C)c(=O)n(C4CC4)c3n2)c1,nt,nt,nt,nt,5.6%,nt
Cn1cc(C=C2C(=O)NC(=O)NC2=O)c2ccccc21,-4.3,-3.1,16.2%,5.7%,18.0%,-2.2%
SMILES,Shiga inhibitor,Cycloheximide cs,RE007 growth inh,Tb PYK inh,Giardia FBPA inh,LmPK inhibitor
COC(=O)C1=C(C)N(c2cccc(OC)c2)C(=O)/C1=C\c1ccco1,35.6,17.4*,-1.1%,11.0%,3.5%,-1.7%
Cc1ccc(-c2csc3ncnc(N4CCN(C(=O)c5ccco5)CC4)c23)cc1,nt,nt,9.6%,4.2%,nt,nt
CCCCC(=O)N/N=C/c1ccc(-c2ccc([N+](=O)[O-])cc2)o1,24.8*,14.0,0.3%,5.6%,-0.4%,4.7%
COc1cc(/C=N/NC(=S)NCCN2CCOCC2)cc(OC)c1O,76.7*,18.7*,-4.1%,-5.2%,?,-0.5%
O=C(NCCC1=CCCCC1)c1cnsn1,45.6*,34.6*,0.2%,-1.2%,-3.0%,-9.0%
CCOc1ccc(CCNC(=O)c2ccc(CSCc3ccccc3C)o2)cc1OCC,nt,nt,nt,-3.9%,nt,nt
Cc1ccc(NC(=O)NCCCCc2ccccc2)cc1,29.2*,17.0,-9.2%,0.0%,0.8%,-6.2%
S=C=Nc1cccc(NC(=S)NCCCCNC(=S)Nc2cccc(N=C=S)c2)c1,2.5,-1.2,nt,nt,10.6%,nt
COc1ccc(-n2nc(C(=O)NCC(=O)N3CCN(C)CC3)c3ccccc3c2=O)cc1,-3.3,2.4,-9.4%,-0.2%,-7.0%,0.9%
Cc1cc(O)ccc1Nc1nc(-c2cccnc2)cs1,51.2*,31.0*,108.1%,-29.0%,18.4%,-9.4%
COc1ccccc1C1=NN(C(=S)Nc2ccccc2)C(c2ccco2)C1 (configuration not stated),51.3*,28.0*,-3.2%,-13.2%,0.5%,-2.0%
Cc1ccc(/C=N/N2CCN(Cc3ccccc3)CC2)s1,70.0*,50.6*,-18.4%,1.8%,12.6%,0.5%
CC(=O)c1cccc(NS(=O)(=O)c2ccc(N/C=C\C(=O)c3ccc(F)cc3)cc2)c1,122.3*,36.7*,-6.7%,-17.6%,nt,2.3%
CCn1c(SCCOc2ccccc2F)nc2ccccc21,nt,nt,nt,4.9%,nt,nt
Cc1noc(-c2ccc(Cl)cc2)c1C(=O)O/N=C(\N)c1ccc(C(C)(C)C)cc1,15.1,-3.3,-28.3%,-4.8%,-4.3%,-1.1%
C/C(=N\NC(=O)c1c[nH]c2ccccc12)c1ccccn1,146.9*,31.9*,1.3%,0.0%,?,-10.2%
Nc1nc(SCC(=O)N2CCCc3ccccc32)[nH]c(=O)c1-c1ccccc1,54.0*,34.4*,9.8%,-5.7%,-16.7%,1.2%
COc1ccc(/C=C/C(=O)OCCC(C)C)cc1,104.9*,33.7*,nt,1.9%,-1.2%,nt
CC(C)CCNC(=O)COc1ccc2c(c1)C(=O)CC(C)(C)O2,87.1*,17.3*,-1.6%,-8.1%,5.7%,3.6%
CC(=O)NCCNC(=O)c1ccc2c(=O)n(CCc3ccccc3)c(=O)[nH]c2c1,nt,nt,nt,0.8%,nt,nt
CCNc1ncc2ncc(=O)n(C3CC3)c2n1,nt,nt,nt,nt,0.2%,nt
FC(F)(F)c1cnc(-c2cnc(-c3ccncc3)nc2)c(Cl)c1,20.5,20.0*,3.4%,-3.1%,2.4%,-2.3%
CCOC(=O)CN1C(=O)S/C(=C/c2cc(C)n(-c3ccccn3)c2C)C1=O,68.9*,58.7*,-1.3%,-3.3%,?,3.9%
CC(C)Oc1cccc(-c2cc(C(=O)N3CCN(c4ncccn4)CC3)c3ccccc3n2)c1,68.2*,42.8*,nt,nt,-3.7%,0.2%

# Screening data from PubChem.
